Our source for the activation values is PubChem BioAssay AID504408 (Broad Institute, 2011).

Screen size: about 300,000 compounds; about 5,200 (1.7%) were called active. This excerpt belongs to a sample that is enriched for actives. Unmarked numbers belong to inactive results.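 The calls were made as follows: active = mean replicate activation of at least 50% with a set share of replicates each reaching 50%; inconclusive = only one of those two conditions met; inactive = mean below 50% and too few replicates reaching it.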

The assay is described as follows: HSF-1 response element luciferase induction – NIH3T3-HGL cells, MG132 stress, luminescence, single point, primary screen (AID 504408).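 Also: 0% = median of the neutral control wells and 100% = twice that signal.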 Particulars: NIH3T3-HGL HSF-1 luciferase reporter, MG132, 8 h; at 9 µM; stronger effect = higher value; 100% = twice DMSO control signal. A general note: In a reporter assay the amount or activity of a reporter protein is the signal.
Turning to `Cc1ccc(C2=NN(C(=O)CSc3nc(N)cc(N)n3)C(c3ccco3)C2)cc1` (stereo not drawn), the activation was 22.7%.

With `CCCn1c(SCC(=O)c2ccc3c(c2)OCCO3)nnc1C(C)C`, the activation is 62.4% (active).

Regarding `COC(=O)c1ccc(SCc2ccccc2)nc1`, the activation is 18.6%.

On to `O=C(COC(=O)Cc1ccccc1F)NNC(=O)c1ccc(Cl)cc1`, for which the activation is -9.93%.

In the case of `O=C1CCCC(O)=C1C=NCCc1ccccc1`, the activation is 21%.

As for `Cn1c(CN2CCOCC2)nc2cc(NC(=O)c3ccc(Cl)cc3)ccc21`, the activation was 70% (active).

Turning to `O=[N+]([O-])c1cccc(C=NN=Cc2ccccc2O)c1`, the activation was -25.2%.

Regarding `CCc1cc(C(c2ccccc2OC)N2CCOCC2)c(NC(=O)c2ccccc2)s1` (stereo not drawn), the activation is 68.8% (active).

Turning to `CCOc1ccccc1Nc1ccc2nonc2c1[N+](=O)[O-]`, the activation is -13.1%.

Take `CN(C(=O)CN1C(=O)NC(C)(CCc2ccccc2)C1=O)c1ccccc1` (stereo not drawn): the activation was 5.79%.

For `Cn1c(SCC(=O)c2ccccc2)ncc(C(=O)Nc2ccc(F)cc2)c1=O`, the activation was 9.37%.

For the compound `Cc1ccc(NC(=O)c2cccs2)cc1S(=O)(=O)N(C)C`, the activation is -11.9%.

Turning to `CCC1Nc2ncnc(N3CCN(c4ccccc4)CC3)c2N(Cc2ccc(Cl)cc2)C1=O` (stereo not drawn), the activation was 22.3%.

As for `CC(Oc1cccc(Cl)c1)C(=O)Nc1ccc(S(=O)(=O)Nc2ncccn2)cc1` (stereo not drawn), the activation is -4.25%.

As for `COc1ccc(C(=O)NCC(c2ccco2)N2CCc3ccccc32)cc1OC` (stereo not drawn), the activation was 2.97%.

For the compound `COc1cccc(N2CC(NC(=O)c3ccc4ccccc4c3)CC2=O)c1` (stereo not drawn), the activation was -3.4%.

`Cc1cc(C)cc(NC(=O)COc2coc(CN3CCN(c4ccccc4)CC3)cc2=O)c1`: the activation was 1.43%.

Take `Cc1ccc(C)c(OCC(=O)N2CCN(C(=O)c3ccco3)CC2)c1`: the activation is 17%.

`Cc1cccc([C@@H]2[C@@H]3C(=O)N(Cc4ccccc4)C(=O)[C@@H]3[C@]3(Cc4ccc(Cl)cc4)C(=O)N(c4cccc(Cl)c4)C(=O)N23)c1`: the activation is 13.8%.

Take `COc1cc2ccccc2cc1C(=O)Nc1ccc(N2CCOCC2)cc1`: the activation was 4.47%.

Turning to `Cc1ccc(C(=O)NC2CCCC(C)C2C)cc1S(=O)(=O)N1CCCCC1` (stereo not drawn), the activation was 2.09%.

As to `O=C(COC(=O)c1cnccn1)Nc1ccc(Cl)cc1C(F)(F)F`, the activation is -12.3%.

As for `OCCCNc1nc(-c2ccccc2)c2cc(Cl)ccc2n1`, the activation was -8.88%.

Consider `O=C(CSc1nnc(-c2c[nH]c3ccccc23)n1-c1ccc(F)cc1)NCc1ccco1`, for which the activation is 58.5% (active).

Regarding `O=C(c1cc(-c2ccc(Cl)s2)nc2ccccc12)N1CCOCC1`, the activation is 0.352%.

For `Cc1ccccc1CSCC(=O)NC(=O)NC(C)(C)C`, the activation was 5.08%.

In the case of `COC(=O)C(C)Oc1ccc2c(c1)O/C(=C\c1cccc(Br)c1)C2=O` (stereo not drawn), the activation is -3.63%.

As to `Cn1c(CCN2CCCCCC2)nc2cc(NC(=O)Nc3ccccc3)ccc21`, the activation is 276% (active).

With `Cc1ccc(C(=O)NNC(=O)c2ccncc2)cc1S(=O)(=O)N1CCCCC1`, the activation was -9.07%.

On to `COc1ccc(Cl)cc1NC(=O)CNc1ccccc1F`, for which the activation was 2.49%.

`O=C(c1ccc(NS(=O)(=O)c2ccc3[nH]c(=O)[nH]c3c2)cc1)N1CCCCC1`: the activation was 12.7%.

In the case of `CCCCn1c(N)c(N(CC(C)C)C(=O)c2cccc(S(=O)(=O)N3CC(C)OC(C)C3)c2)c(=O)[nH]c1=O` (stereo not drawn), the activation was -0.424%.

As for `O=C(O)C(c1ccccc1)N1C(=O)/C(=C\c2ccc(-c3cccc(Cl)c3)o2)SC1=S` (stereo not drawn), the activation is -2.76%.

Take `CCCOC(=O)Cc1c(O)c2ccccc2[nH]c1=O`: the activation was -21.7%.

As for `CCCCCCCNC(=O)C1(CC2CC(c3cccc(Br)c3)=NO2)CCN(C(=O)c2cc(OCC)c(OCC)c(OCC)c2)CC1` (stereo not drawn), the activation is 4.29%.

As to `C=CS(=O)c1sc(Cl)c(N2CCOCC2)c1[N+](=O)[O-]` (stereo not drawn), the activation is 103% (active).

In the case of `COc1cc(/C=N\Nc2nc(-c3cccs3)c(NC(C)=O)s2)ccc1O`, the activation was -1.06%.

Regarding `CCN(CC)CCn1c2c(c(SCC(=O)Nc3nc4ccccc4s3)nc1=O)CCCC2`, the activation is -7.63%.

Take `CC(=O)Nc1ccc(NC(=O)CSC2=NS(=O)(=O)c3ccccc3N2)cc1`: the activation is -10.3%.

Take `C/C(=N\Nc1ncc(Cl)cc1Cl)c1cccs1`: the activation was -33.8%.

Turning to `C/[N+]([O-])=C\c1ccc([N+](=O)[O-])o1`, the activation was -2.43%.

`O=C(CNC(=O)c1cccnc1)N/N=C/c1cccnc1`: the activation was -3.13%.

On to `O=C(CSc1nc2[nH]ncc2c(=O)[nH]1)Nc1ccc(F)cc1`, for which the activation was -14.4%.

For the compound `Nc1c(C(=O)Nc2ccc3c(c2)OCCO3)nnn1Cc1ccccc1`, the activation was 43.5%.

As for `CCC(=O)/C(=C(/O)c1ccccc1)c1nc2ccccc2[nH]1`, the activation was 4.66%.

As for `Oc1ccc(-c2cccc(-c3ccc(O)cc3)c2)cc1`, the activation was 62% (active).

Take `Cc1ccccc1NC(=O)c1ccccc1NS(=O)(=O)c1cccc2cccnc12`: the activation was -9.95%.

Consider `Cc1ccc(C(=O)Nc2nc3ccc(Cl)cc3s2)o1`, for which the activation was 44.3%.

For `COc1ccc(F)cc1S(=O)(=O)Nc1ccc2c(c1)OCO2`, the activation was 53.7% (active).

Consider `CNC(=O)CSc1nnc(CCc2ccccc2)n1-c1ccccc1`, for which the activation is -1.82%.

As to `CCn1c(COc2ccc(OC)cc2)nnc1SCC(=O)Nc1cc(OC)ccc1OC`, the activation is 19.9%.

Consider `N#CCN(C(=O)COC(=O)C1CC2CCCC(C1)C2=O)c1ccccc1` (stereo not drawn), for which the activation is -11.4%.

As for `COc1ccc(NC(=O)c2cc(-c3cc(OC)c(OC)c(OC)c3)nc3ccccc23)c(OC)c1`, the activation is -3.17%.

In the case of `O=C(Nc1c(Br)cc2c(c1Br)Cc1ccccc1-2)C(F)(F)F`, the activation was -5.38%.

Take `Cc1ccc(-n2nc3ccc(NC(=O)/C=C/c4ccco4)cc3n2)cc1C`: the activation was 21.6%.

Turning to `COc1ccccc1-c1nnc(-c2ccc(F)cc2)o1`, the activation is 38.9%.

On to `CCOc1ccc(S(=O)(=O)NCCC(=O)N2CCCCCCC2)cc1`, for which the activation was 4.97%.

Regarding `Cc1ccc(-c2c3c(=O)n(C)c(=O)n(C)c3cn2-c2ccccc2O)cc1`, the activation is 3.5%.

Regarding `CCC(=O)N1CCc2cc(Br)c(S(=O)(=O)NCCN3CCCCC3CC)cc21` (stereo not drawn), the activation is -1.08%.

For `O=C(NCC(c1ccco1)N1CCc2ccccc21)c1cccc(F)c1` (stereo not drawn), the activation was 33.2%.

In the case of `CN(c1ccc(C(=O)N2CCc3ccccc3C2)cc1)S(C)(=O)=O`, the activation is 57.9% (active).

Regarding `COc1ccc(NC(=O)CN(C)C(=O)c2ccc(NC3CC3)c([N+](=O)[O-])c2)cc1`, the activation is 5.08%.

As for `Cc1cccc(NC(=S)NC(=O)c2ccc(Br)o2)c1`, the activation is 78.6% (active).

With `Cc1cc(C(=O)N/N=C\C(Br)=C\c2ccccc2)c(C)o1`, the activation is 112% (active).

As for `O=C(COC(=O)c1cccc(Cl)c1)Nc1ccc2[nH]c(=O)[nH]c2c1`, the activation is 9.55%.

As for `C=CCOc1ccc(/C=C2/C(=O)ON=C2C)cc1OCC`, the activation is -6.38%.

On to `CCN(CC(=O)Nc1ccc(C)c(S(=O)(=O)N(C)C)c1)Cc1ccccc1`, for which the activation is 3.82%.

As for `S=C(Nc1cccc(Cl)c1)Nc1ccc2c(c1)OCCO2`, the activation was 5.58%.

Turning to `O=C(Oc1ccc(-c2nnco2)cc1)c1ccc(F)c(S(=O)(=O)N2CCOCC2)c1`, the activation was 12.4%.

With `O=C(CSc1nnc(-c2c[nH]c3ccccc23)o1)c1ccccc1`, the activation is 54.2% (active).

For the compound `COc1ccc(C2CC(c3ccccc3)=NN2C(=O)c2ccc(Cl)c([N+](=O)[O-])c2)cc1` (stereo not drawn), the activation was 73.2% (active).

For the compound `CCOC(=O)/C(C#N)=C/c1ccc(N2CCN(Cc3ccccc3)CC2)cc1`, the activation is -3.55%.

With `Cc1cc(C(=O)N2CCN(c3ccccn3)CC2)c(C)o1`, the activation was 62.2% (active).

For the compound `Cc1cc2nc(SCCN3CCOCC3)[nH]c2cc1C`, the activation was 53.2% (active).

For the compound `O=C(Nc1nc(-c2ccco2)c(-c2ccco2)s1)c1ccco1`, the activation is 70.1% (active).

In the case of `Cc1cc(NC(=O)C(C)SCC(=O)Nc2ccccc2N2CCCCC2)no1` (stereo not drawn), the activation was 10.3%.

Take `O=C(COC(=O)c1ccc([N+](=O)[O-])cc1Cl)NC(=O)c1ccccc1`: the activation is -8.14%.

Consider `Brc1cnc2ccccc2c1N1CCCCC1`, for which the activation is 4.42%.

Consider `O=C(COC(=O)c1ccccc1Br)Nc1nnc(-c2ccccc2)o1`, for which the activation is -10.6%.

With `O=C(CN1CCOCC1)Nc1cccc([N+](=O)[O-])c1`, the activation is 8.61%.

`CC(Oc1ccc(F)cc1)C(=O)Nc1ccccc1C(=O)NC1CC1` (stereo not drawn): the activation is 6.2%.

Take `C=CCN1C(=O)C(Cc2ccc(OCC)cc2)SC1=Nc1ccc(C(=O)O)cc1` (stereo not drawn): the activation was 58.5% (active).

For `c1ccc(C[C@H]2CNCCN2CCC23CC4CC(CC(C4)C2)C3)cc1`, the activation is -13.4%.

In the case of `CC(C)(C)c1ccc(C(=O)NCCn2c(N)c(C#N)c3nc4ccccc4nc32)cc1`, the activation was 27.2%.

As to `CC1(C)O[C@H]2CC(=O)OCC23[C@H]2CC[C@@]4(C)[C@H](c5ccoc5)OC(=O)[C@H]5O[C@]54[C@]2(C)C(=O)C[C@@H]13` (stereo partly drawn), the activation is 0.574%.

As for `COc1ccc(-c2cc(C(=O)Nc3ccccc3O)c3ccccc3n2)cc1`, the activation is 65.5% (active).

For `O=C(COc1ccccc1)Nc1cc2c3c(c1)CC(=O)N3CCC2`, the activation was 5.75%.

Turning to `CCOC(=O)c1c(Cc2ccc(Cl)cc2)c[nH]c1C`, the activation was 87.7% (active).

Consider `O=C(NCc1cccnc1)c1cc(S(=O)(=O)N2CCOCC2)c(Cl)cc1Cl`, for which the activation is -12.2%.

On to `Cc1ccc(C)c(OCCC(=O)OCC(=O)NC(=O)NCc2ccccc2)c1`, for which the activation was -2.69%.

With `O=C1N=C(N2CCCC2)S/C1=C\c1cccc(Br)c1`, the activation was 103% (active).

For the compound `Cc1ccc(NC(=O)c2cnc(SCC(=O)NCC3CCCO3)n(C)c2=O)cc1` (stereo not drawn), the activation was 7.91%.

Regarding `CCOC(=O)N1CCN(C(=O)COc2ccc3oc4c(c3c2)CCCC4)CC1`, the activation is -4.2%.
